# Bioassay records: PubChem BioAssay, National Center for Advancing Translational Sciences (NCATS)
# This is a sample that favours compounds with a hit; in the whole collection about 18% have one here.
# TDP1 block – blocks human tyrosyl-DNA phosphodiesterase 1; AID 485290; actives 0.28% (n = 350,000); recombinant TDP1, AlphaScreen DNA substrate cleavage; Q9NUW8; Potency, µM (top dose mostly 130 µM), for the others: at the top dose activity change, negative = inhibition, most hits filed as inhibitors; note: potency is the fitted concentration of half-maximal effect; nearly all actives have a fitted effect of over 40% in size
#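 Here, a 5' biotin and 3' phosphotyrosine-FITC DNA oligonucleotide reports Tdp1 activity: intact substrate bridges AlphaScreen beads, while cleavage leaves a 3' phosphate and drops signal. All incubations at room temperature.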
# CtBP-E1A inh – blocks the CtBP interaction with E1A. AlphaScreen GST-E1A/His-CtBP binding, 1536-well; hits give low values. activity change, % (test concentration not listed). actives 0.49% (n = 340,000). AID 651724; in the data active = activity change below about -65%; inconclusive = mostly about -30% to -63%
#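 Steps: dispense buffer (Tris pH 8.0, NaCl 300 mM, TCEP 1 mM, BSA, Tween 20); add 5X protein mix (GST-E1A, His-CtBP, 125 nM each); pin 23 nL compound; 2 h at 37 °C, dark; add 5X beads (50 ug/mL); 1 h; read.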
# Six1-Eya2 blk – blocks human Six1 binding to Eya2; AlphaScreen GST-Six1/His-Eya2 binding, biochemical; hits give low values; activity change, % (test concentration not listed); actives 0.56% (n = 360,000); AID 651725; in the data active = activity change below about -65%; inconclusive = mostly about -30% to -63%
# Target sequence (O00167 whole entry, looked up): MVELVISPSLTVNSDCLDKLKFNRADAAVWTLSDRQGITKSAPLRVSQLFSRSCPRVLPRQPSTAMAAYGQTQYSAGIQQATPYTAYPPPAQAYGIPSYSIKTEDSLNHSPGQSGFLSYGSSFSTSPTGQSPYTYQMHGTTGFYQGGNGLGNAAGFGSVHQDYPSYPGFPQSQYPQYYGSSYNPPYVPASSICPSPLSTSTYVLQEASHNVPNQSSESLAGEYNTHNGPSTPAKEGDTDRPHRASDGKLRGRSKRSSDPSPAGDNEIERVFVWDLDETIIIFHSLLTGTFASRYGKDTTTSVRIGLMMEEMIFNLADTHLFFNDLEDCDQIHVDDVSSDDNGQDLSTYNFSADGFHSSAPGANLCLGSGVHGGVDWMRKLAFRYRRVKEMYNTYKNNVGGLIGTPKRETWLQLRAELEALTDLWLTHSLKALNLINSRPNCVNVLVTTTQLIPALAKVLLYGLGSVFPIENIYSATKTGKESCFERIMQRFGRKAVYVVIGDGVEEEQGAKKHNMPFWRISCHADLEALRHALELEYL
# Target sequence (Q15475 whole entry, looked up): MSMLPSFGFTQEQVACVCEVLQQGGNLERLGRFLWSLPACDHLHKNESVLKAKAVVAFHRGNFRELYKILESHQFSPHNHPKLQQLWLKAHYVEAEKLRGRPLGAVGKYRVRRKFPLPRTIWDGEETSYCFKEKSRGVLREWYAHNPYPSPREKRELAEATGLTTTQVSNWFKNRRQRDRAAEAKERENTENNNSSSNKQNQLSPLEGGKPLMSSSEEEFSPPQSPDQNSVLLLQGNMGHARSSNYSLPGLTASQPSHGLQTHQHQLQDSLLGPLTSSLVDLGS
#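 AlphaScreen luminescence read after one hour at 37 °C in darkness. Pin-transferred compounds met GST-Six1 and His-Eya2 protein (5X stock 250 nM/500 nM) plus glutathione donor and Ni-chelate acceptor beads (5X, 50 ug/mL).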
# IL1B secr inh – inflammasome signaling inhibition, IL-1 beta readout | THP-1 LPS/ATP IL-1B secretion, AlphaLISA, 16 h; hits give low values | activity change, % at 57.5 µM | actives 4.7% (n = 360,000) | AID 743279; in the data active = activity change below about -50%; inconclusive = mostly about -30% to -49%
#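 THP-1 cells pretreated 1 hr with compounds (up to 57.5 uM final), then stimulated with LPS (250 ng/mL final) plus ATP (1.25 mM final); secreted IL-1B measured by AlphaLISA after 16 hr, decreased signal indicating inhibition.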
# DT40 TDP1 no CPT – qHTS for Inhibitors of human tyrosyl-DNA phosphodiesterase 1 (TDP1): qHTS in cells in absence of CPT; DT40 Tdp1-/- hTDP1 cells, no CPT, ATP luminescence, 48 h; Potency, µM (highest dose often 46.2 µM), for inactives: top-dose activity change, negative = growth inhibition, usual class: inhibitors; actives 15% (n = 420,000); AID 686978, 2013; note: potency is the fitted concentration of half-maximal effect; nearly all actives have a fitted effect of over 55% in size
#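 Stably hTDP1-transfected Tdp1-null chicken DT40 cells were treated with library compounds minus camptothecin and grown for at least 48 hr at 37 °C, after which cellular ATP was quantified by luminescence.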
# TDP1 cell CPT – DT40-hTDP1 cell growth loss with CPT | chicken DT40 Tdp1-/-;hTDP1 cells + 20 nM CPT, ATP luminescence, 48 h | Potency, µM (top dose mostly 46.2 µM), for inactives: top-dose activity change, negative = growth inhibition, usual class: inhibitors | actives 12% (n = 420,000) | AID 686979; note: potency is the fitted concentration of half-maximal effect; nearly all actives have a fitted effect of over 55% in size
#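 Chicken DT40 Tdp1-/- cells stably complemented with human TDP1 were seeded at 400 cells/well in medium containing 20 nM camptothecin, exposed to pin-transferred compounds, and grown at 37 °C for at least 48 hr. Viability was read as ATP luminescence.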
# Numbers without * were called inactive; ? = inconclusive; nt = no result given; [ ] = dose if it differs, or a comment. Unless noted, calls come from the whole dose curve; as a rule, active = well fitted curve in the direction sought with a large enough effect; inconclusive = small, poorly fitted or top-dose-only effect, or another doubt; inactive = no such curve, though single readings can be large; an effect the other way counts as inactive or inconclusive. % is set by controls: 0 for no effect and ±100 for the full control effect.
SMILES,TDP1 block,CtBP-E1A inh,Six1-Eya2 blk,IL1B secr inh,DT40 TDP1 no CPT,TDP1 cell CPT
O=C1[C@H]2[C@H]3[C@H](O)[C@H](O)C/C(=N/OCc4ccccc4)[C@H]3CC[C@@H]2C(=O)N1C[C@@H]1CCCO1,6.9%[21 µM],nt,nt,nt,nt,nt
CC#CCOC(=O)c1c(C)nc2sc3c(c2c1N)CCC(O)C3 (stereo unspecified),-8.0%[56.1 µM],4.1,-0.1,-9.4,9.2µM*,?
COc1ccc(-n2c(SCC(=O)NCc3ccco3)nc3sc4c(c3c2=O)CCN(C)C4)cc1,2.4%,-11.6,-10.8,16.2,?,?
O=C(Nc1ncc(S(=O)(=O)c2ccc([N+](=O)[O-])cc2)s1)c1cccc2ccccc12,5.6%,-2.0,-13.4,28.9,20.6µM*,14.6µM*
Cc1cccc(C(=O)Nc2cccc(C(=O)NC3CCCC3)c2)c1,0.0%,-1.3,-0.5,?,?,?
COc1cc(C(=O)NCCOc2ccccc2)c(Br)c(OC)c1OC,0.0%,6.5,1.3,3.0,-20.9%,-19.3%
O=C(CCc1ccccc1)NNC(=O)c1ccc(NC(=O)c2ccccc2)cc1,nt,0.0,-1.9,-9.8,-13.8%,-4.2%
O=C(Nc1cc(Cl)ccc1Cl)c1cc2nc(-c3ccc4c(c3)OCO4)cc(C(F)(F)F)n2n1,7.1%,nt,nt,nt,-23.9%,-4.4%
COc1ccc(NC(=O)C2Cc3c(-c4ccc(Cl)cc4)ccnc3O2)cn1 (stereo unspecified),nt,-11.7,-7.2,-7.1,20.6µM*,14.6µM*
CCCCC(C(=O)NC1CCCC1)N(C(=O)c1snc(C(N)=O)c1N)c1ccc(C)cc1 (stereo unspecified),0.0%,-22.5,-2.4,-17.1,?,18.4µM*
CN1C2CCC1/C(=C/c1cccn1C)C(=O)/C2=C\c1cccn1C,0.0%,-22.4,?,-14.7,16.4µM*,23.1µM*
O=C(NC12CC3CC(CC(C3)C1)C2)N1CCC(O)(c2ccc3c(c2)OCO3)CC1,7.8%,-1.6,6.0,-11.5,14.6µM*,7.31µM*
COc1ccc(C(=O)Nc2ccc(N3CCN(c4ccc(OC)cc4)CC3)c(C#N)c2)cc1,-2.2%,1.4,0.0,8.7,-9.7%,-23.9%
Cc1ccc2cc(CN(Cc3ccc4c(c3)OCO4)Cc3nnnn3Cc3ccco3)c(=O)[nH]c2c1,4.2%,-16.4,-21.9,-52.7*,?,16.4µM*
CC(=O)C(/C=N/c1ncc(C(F)(F)F)cc1Cl)=C(\C)O,1.3%,-17.7,1.2,0.0,14.9%,-8.1%
CC(=O)c1coc2ccc(OCC(=O)O)cc12,0.7%[56.1 µM],3.4,5.5,11.3,-19.3%,0.7%
CCOC(=O)c1c(C)n(C)c2ccc(O)c(CN(C)C)c12,9.2%,-2.1,-16.2,-52.9*,18.4µM*,20.6µM*
Cc1nc([N+](=O)[O-])c(N2CCOCC2)n1Cc1ccccc1,nt,nt,0.2,8.6,-15.9%,-3.8%
Cc1ccccc1OCC(O)Cn1c(SC(C)C)nc2c1c(=O)[nH]c(=O)n2C (stereo unspecified),5.0%,-0.6,4.6,17.1,?,?
CCN(C(=O)Cn1nc(Cc2cccnc2)c2ccccc2c1=O)c1cc(C)ccc1C,11.5%,nt,nt,nt,23.1µM*,23.1µM*
CNC(=O)COc1ccc(NC(=O)c2ccc(-c3nn(C)c(=O)c4ccccc34)cc2)cc1,-3.2%,nt,nt,nt,?,?
Cc1nc(/C=C/c2ccccc2)cc(/C=C/c2ccccc2)n1,-2.9%,-9.0,10.6,-0.4,?,-21.6%
Cc1ccc(S(=O)(=O)N(CC#N)CC#N)cc1,4.8%,5.0,-0.3,45.5,-4.2%,-0.4%
Cc1c(Cc2ccccc2)c(NCCCO)n2c(nc3ccccc32)c1C#N,-8.4%,13.5,19.9,-20.0,16.4µM*,20.6µM*
COc1ccc(N2C(=O)CC(NCc3ccncc3)C2=O)cc1 (stereo unspecified),-4.9%,-1.4,-10.6,-10.8,-6.8%,-22.5%
SMILES,TDP1 block,CtBP-E1A inh,Six1-Eya2 blk,IL1B secr inh,DT40 TDP1 no CPT,TDP1 cell CPT
O=C(COc1ccccc1F)Nc1ccc2nc(SCC(=O)N3CCCC3)sc2c1,4.7%,nt,nt,nt,13µM*,?
Cc1ccc(N=C2NC(=O)/C(=C\c3ccco3)S2)cc1,-2.6%,-0.3,-23.2,0.0,?,-29.2%
CCOC(=O)c1c(NC(=O)CN2C(=O)NC3(CCC(C)CC3)C2=O)sc(C(=O)N(C)C)c1C (stereo unspecified),1.4%[0.505 µM],2.3,4.3,-13.6,-2.0%,16.4%
CCC(C)(C)C1CCc2[nH]nc(C(=O)NCc3ccc(OC)cc3)c2C1 (stereo unspecified),0.7%,2.6,-2.1,0.0,14.6µM*,23.1µM*
CCN(CC)S(=O)(=O)c1ccc(N2CCCC2)c(NS(=O)(=O)c2ccc(F)cc2)c1,-2.3%,3.0,-4.3,-1.1,14.6µM*,?
CC1CC(Nc2ccccc2N)=CC(=O)O1 (stereo unspecified),4.0%,-2.8,12.7,13.5,-11.1%,-15.4%
Cc1cc(-c2nnc(SCC(=O)Nc3ccccc3C(F)(F)F)o2)c(C)n1-c1ccccc1,4.5%,0.9,-1.5,-11.8,?,-16.1%
O=C(CS(=O)(=O)c1cccc2nsnc12)Nc1cc(F)ccc1F,5.5%,nt,nt,nt,-13.6%,-6.0%
C[C@H](CO)N1C[C@H](C)[C@@H](CN(C)S(=O)(=O)c2ccccc2)Oc2c(NC(=O)Nc3ccc(C(F)(F)F)cc3)cccc2C1=O,0.3%,-0.8,-8.0,?,16.4µM*,?
C=CCN(C(=O)C1=NN(C2CCS(=O)(=O)C2)C(=O)CC1)c1nc(-c2ccc([N+](=O)[O-])cc2)cs1 (stereo unspecified),-3.1%,-1.8,-10.7,-55.4*,18.4µM*,-1.5%
CN1CCc2c(n(CC(O)CNCc3ccccc3)c3ccccc23)C1=O (stereo unspecified),-5.5%,nt,-0.7,?,8.2µM*,8.2µM*
